Laboratory results: PubChem BioAssay AID1159580 (chemical genetic matrix, 2015)
Where “and” joins values, the source holds several entries; their conditions need not be identical. Equal values may be shown once. About 2,000 (36%) of roughly 5,500 compounds were called active. Not shown: some 18% with an inconclusive outcome. The list shows a part of the results. A number with no mark means an inactive call. Cut-off read from the data, not from the text of the source: active = normalized growth mostly below about 0.91 (no sharp cut-off); inconclusive = no clear call, values can overlap the other calls; inactive = mostly above about 0.92.

Assay: chemical genetic growth profiling, strain panel (AID 1159580);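 note: tested at 20 µM; growth read once vehicle control cultures reached saturation at 30 °C; 1 = growth at the plate median or of vehicle wells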
Details: S. cerevisiae deletion strains, growth OD

CCN(CC)CCOC(=O)C1(C2CCCCC2)CCCCC1
normalized growth (locus YAL013W, strain DEP1, stronger effect = lower value): 0.892 (active)
normalized growth (locus YAL021C, strain ccr4, stronger effect = lower value): 0.925
normalized growth (locus YAL026C, strain drs2, stronger effect = lower value): 0.97
normalized growth (locus YAL030W, strain snc1, stronger effect = lower value): 0.985
normalized growth (locus YAL040C, strain CLN3, stronger effect = lower value): 1.01
normalized growth (locus YBL061C, strain skt5, stronger effect = lower value): 0.99
normalized growth (locus YBR009C, strain hhf1, stronger effect = lower value): 0.97
normalized growth (locus YBR021W, strain FUR4, stronger effect = lower value): 0.862
normalized growth (locus YBR023C, strain chs3, stronger effect = lower value): 0.972
normalized growth (locus YBR171W, strain sec66, stronger effect = lower value): 0.987
normalized growth (locus YBR229C, strain ROT2, stronger effect = lower value): 1.01
normalized growth (locus YBR231C, strain swc5, stronger effect = lower value): 0.998
normalized growth (locus YBR279W, strain paf1, stronger effect = lower value): 0.973
normalized growth (locus YCL011C, strain gbp2, stronger effect = lower value): 0.928
normalized growth (locus YCL016C, strain dcc1, stronger effect = lower value): 0.95
normalized growth (locus YCL029C, strain bik1, stronger effect = lower value): 0.99
normalized growth (locus YCL061C, strain MRC1 (second series), stronger effect = lower value): 0.998
normalized growth (locus YCL069W, strain vba3, stronger effect = lower value): 0.996
normalized growth (locus YCR088W, strain abp1, stronger effect = lower value): 0.988
normalized growth (locus YDL005C, strain med2, stronger effect = lower value): 0.985
normalized growth (locus YDL035C, strain GPR1, stronger effect = lower value): 1.02
normalized growth (locus YDL040C, strain nat1, stronger effect = lower value): 0.99
normalized growth (locus YDL074C, strain BRE1, stronger effect = lower value): 0.965
normalized growth (locus YDL101C, strain DUN1, stronger effect = lower value): 0.998
normalized growth (locus YDL134C, strain PPH21, stronger effect = lower value): 1.02
normalized growth (locus YDL185W, strain tfp1, stronger effect = lower value): 1
normalized growth (locus YDL192W, strain arf1, stronger effect = lower value): 0.985
normalized growth (locus YDR001C, strain nth1, stronger effect = lower value): 0.979
normalized growth (locus YDR069C, strain doa4, stronger effect = lower value): 0.983
normalized growth (locus YDR101C, strain arx1, stronger effect = lower value): 0.995
normalized growth (locus YDR137W, strain rgp1, stronger effect = lower value): 1.08
normalized growth (locus YDR150W, strain NUM1, stronger effect = lower value): 1.01 and 0.995
normalized growth (locus YDR159W, strain sac3, stronger effect = lower value): 0.945
normalized growth (locus YDR162C, strain NBP2, stronger effect = lower value): 1.01
normalized growth (locus YDR195W, strain ref2): 0.994
normalized growth (locus YDR297W, strain sur2, stronger effect = lower value): 0.99
normalized growth (locus YDR318W, strain mcm21, stronger effect = lower value): 0.972
normalized growth (locus YDR334W, strain swr1, stronger effect = lower value): 0.98
normalized growth (locus YDR335W, strain msn5, stronger effect = lower value): 0.981
normalized growth (locus YDR363W, strain ESC2, stronger effect = lower value): 0.971
normalized growth (locus YDR388W, stronger effect = lower value): 0.982
normalized growth (locus YDR392W, strain spt3, stronger effect = lower value): 0.875
normalized growth (locus YDR502C, strain sam2, stronger effect = lower value): 0.956
normalized growth (locus YEL003W, strain gim4, stronger effect = lower value): 0.987
normalized growth (locus YEL037C, strain rad23, stronger effect = lower value): 0.983
normalized growth (locus YEL061C, strain CIN8 (second series), stronger effect = lower value): 0.978
normalized growth (locus YEL061C, strain CIN8, stronger effect = lower value): 1
normalized growth (locus YER002W, strain NOP16, stronger effect = lower value): 1.02
normalized growth (locus YER015W, strain faa2, stronger effect = lower value): 0.944
normalized growth (locus YER016W, strain bim1, stronger effect = lower value): 0.969
normalized growth (locus YER110C, stronger effect = lower value): 0.988
normalized growth (locus YER111C, strain swi4, stronger effect = lower value): 0.993
normalized growth (locus YER155C, strain BEM2 (second series), stronger effect = lower value): 0.976
normalized growth (locus YER155C, strain BEM2, stronger effect = lower value): 1.01
normalized growth (locus YER167W, strain BCK2, stronger effect = lower value): 1.01
normalized growth (locus YFR010W, strain ubp6, stronger effect = lower value): 0.972
normalized growth (locus YGL078C, strain dbp3, stronger effect = lower value): 0.983
normalized growth (locus YGL086W, strain mad1, stronger effect = lower value): 0.971
normalized growth (locus YGL167C, strain pmr1, stronger effect = lower value): 0.985
normalized growth (locus YGL173C, strain kem1, stronger effect = lower value): 1
normalized growth (locus YGL227W, strain vid30, stronger effect = lower value): 0.974
normalized growth (locus YGL240W, strain doc1, stronger effect = lower value): 0.984
normalized growth (locus YGL248W, strain PDE1, stronger effect = lower value): 0.991
normalized growth (locus YGL253W, strain hxk2, stronger effect = lower value): 0.985
normalized growth (locus YGR078C, strain PAC10, stronger effect = lower value): 0.972 and 1.05
normalized growth (locus YGR135W, strain pre9, stronger effect = lower value): 0.921
normalized growth (locus YGR252W, strain gcn5, stronger effect = lower value): 0.889
normalized growth (locus YHR013C, strain ard1, stronger effect = lower value): 0.944
normalized growth (locus YHR027C, strain rpn1, stronger effect = lower value): 0.968
normalized growth (locus YHR030C, strain SLT2, stronger effect = lower value): 1 and 1.05
normalized growth (locus YHR079C, strain IRE1 (second series), stronger effect = lower value): 0.982
normalized growth (locus YHR079C, strain IRE1, stronger effect = lower value): 1.02
normalized growth (locus YHR094C, strain hxt1, stronger effect = lower value): 0.992
normalized growth (locus YHR129C, strain ARP1, stronger effect = lower value): 1
normalized growth (locus YHR142W, strain chs7, stronger effect = lower value): 0.987
normalized growth (locus YHR200W, strain rpn10, stronger effect = lower value): 0.986
normalized growth (locus YIL066C, strain RNR3, stronger effect = lower value): 1.01
normalized growth (locus YIL073C, strain SPO22, stronger effect = lower value): 0.997
normalized growth (locus YIL125W, strain kgd1, stronger effect = lower value): 0.99
normalized growth (locus YIR030C, strain dcg1, stronger effect = lower value): 0.997
normalized growth (locus YJL092W, strain hpr5, stronger effect = lower value): 0.969
normalized growth (locus YJL095W, strain BCK1 (second series), stronger effect = lower value): 0.978
normalized growth (locus YJL095W, strain BCK1, stronger effect = lower value): 0.929 and 1.04
normalized growth (locus YJL115W, strain asf1, stronger effect = lower value): 0.983
normalized growth (locus YJL129C, strain trk1, stronger effect = lower value): 0.98
normalized growth (locus YJL134W, strain LCB3, stronger effect = lower value): 1.01
normalized growth (locus YJL154C, strain vps35, stronger effect = lower value): 0.982
normalized growth (locus YJL164C, strain tpk1, stronger effect = lower value): 0.951
normalized growth (locus YJL166W, strain qcr8, stronger effect = lower value): 1
normalized growth (locus YJL168C, strain set2, stronger effect = lower value): 0.981
normalized growth (locus YJL187C, strain SWE1 (second series), stronger effect = lower value): 0.974
normalized growth (locus YJR043C, strain POL32, stronger effect = lower value): 1.06
